Growth inhibition data for 10 compounds are collected here from PubChem BioAssay (NCI).

This is part of a sample that, as a whole, favours compounds with a hit. Of some 79,000 tested, about 15% had one in any assay. A number with no mark means an inactive call. The source made the active and inactive calls. Rule as the data show it: active = growth inhibition above about 70%; inactive = the rest.

Assay [1] is described as follows: NCI Yeast Anticancer Drug Screen. Data for the rad50 strain (AID 155).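 Also: 0% = growth of vehicle-only cultures of the same strain.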 Particulars: S. cerevisiae rad50 strain growth inhibition, stronger effect = higher value. The gist of the method:
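Yeast carrying a defined DNA repair defect were exposed to test compounds, and growth was compared with vehicle-treated controls to give percent inhibition.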

Assay [2] in a line: NCI Yeast Anticancer Drug Screen. Data for the mec2-1 strain (AID 157). Particulars: S. cerevisiae mec2-1 strain, stronger effect = higher value. The gist of the method:
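Strain: mec2-1 (DNA repair/cell cycle alteration). Compound exposure, then growth measured; inhibition expressed relative to vehicle.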

Assay [3] is described as follows: NCI Yeast Anticancer Drug Screen. Data for the sgs1 mgt1 strain (AID 161).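 Also: 0% = growth of cultures given vehicle only.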 Particulars: S. cerevisiae sgs1 mgt1 strain, stronger effect = higher value. The essentials:
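Mutant yeast exposed to compound; growth scored against vehicle-only wells.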

Assay [4] can be described thus: NCI Yeast Anticancer Drug Screen. Data for the cln2 rad14 strain (AID 165).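 Also: 0% = growth equal to vehicle treated cultures.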 Particulars: S. cerevisiae cln2 rad14 strain, stronger effect = higher value. The essentials:
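Compounds are applied to the cln2 rad14 yeast strain, and growth is then compared with that of vehicle-treated cultures to give inhibition.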

The nature of assay [5]: NCI Yeast Anticancer Drug Screen. Data for the bub3 strain (AID 167). Particulars: S. cerevisiae bub3 mutant strain, stronger effect = higher value. The essentials:
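Compounds were applied to a genetically altered yeast strain carrying a cell-cycle control defect. Growth inhibition was scored against vehicle-treated controls.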

The nature of assay [6]: NCI Yeast Anticancer Drug Screen. Data for the mlh1 rad18 strain (AID 175). Particulars: S. cerevisiae mlh1 rad18 strain growth inhibition, stronger effect = higher value. The essentials: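 Read-out is yeast growth inhibition, calculated against vehicle-only controls. The compound was applied to a strain engineered with DNA damage repair alterations.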
Where [7] appears, read: at 5.0 µM (retest, dose inferred, filed as 0.5).
Setting [8] is: at 50.0 µM (retest, dose inferred, filed as 5.0).

In the case of `O=C(C(=S)c1ccccc1)N(Cc1ccccc1)Cc1ccccc1`, the growth inhibition in assay [1] (setting [7]) was -2%; in assay [1] (setting [8]), 44%; in assay [1] (at 50.0 µM) it was 79.3% (active); in assay [2] (setting [7]) it was 1%; in assay [2] (setting [8]) it was 25%; in assay [2] (at 50.0 µM), 88.9% (active). For the same compound, the growth inhibition in assay [3] (setting [7]) is 0%; in assay [3] (setting [8]), 48%; in assay [3] (at 50.0 µM) it was 95.9% (active); in assay [4] (setting [7]), 0%; in assay [4] (setting [8]) it was 27%; in assay [4] (at 50.0 µM), 59.4%. For the same compound, the growth inhibition in assay [5] (setting [7]) was 4%; in assay [5] (setting [8]) it was 41%; in assay [5] (at 50.0 µM) it was 93.8% (active); in assay [6] (setting [7]) it was 2%; in assay [6] (setting [8]) it was 50%; in assay [6] (at 50.0 µM), 94.4% (active).
Regarding `COc1ccc(OC)c2c1C=C[C@H](C1(C)SCCS1)C2C(C)=O` (stereo not given in full), the growth inhibition was 6% in assay [1] (setting [7]); 82% (active) in assay [1] (setting [8]); 74% (active) in assay [1] (at 50.0 µM); -4% in assay [2] (setting [7]); 88% (active) in assay [2] (setting [8]); 82% (active) in assay [2] (at 50.0 µM). The growth inhibition was 6% in assay [3] (setting [7]); 77% (active) in assay [3] (setting [8]); 80.7% (active) in assay [3] (at 50.0 µM); 7% in assay [4] (setting [7]); 83% (active) in assay [4] (setting [8]); 72.3% (active) in assay [4] (at 50.0 µM). In addition, the growth inhibition was -2% in assay [5] (setting [7]); 90% (active) in assay [5] (setting [8]); 76.5% (active) in assay [5] (at 50.0 µM); -13% in assay [6] (setting [7]); 92% (active) in assay [6] (setting [8]); 77% (active) in assay [6] (at 50.0 µM).
As to `CCOC(=O)c1[nH]c2c([N+](=O)[O-])cccc2c1[N+](=O)[O-]`, the growth inhibition in assay [1] (setting [7]) is -12%; in assay [1] (setting [8]) it was 15%; in assay [1] (at 50.0 µM), 97% (active); in assay [2] (setting [7]) it was -16%; in assay [2] (setting [8]), 16%; in assay [2] (at 50.0 µM), 98% (active). Besides, the growth inhibition in assay [3] (setting [7]) is -3%; in assay [3] (setting [8]) it was 9%; in assay [3] (at 50.0 µM), 94.8% (active); in assay [4] (setting [7]), 4%; in assay [4] (setting [8]) it was 25%; in assay [4] (at 50.0 µM) it was 98.6% (active). In addition, the growth inhibition in assay [5] (setting [7]) is 0%; in assay [5] (setting [8]), 7%; in assay [5] (at 50.0 µM), 98.8% (active); in assay [6] (setting [7]), -2%; in assay [6] (setting [8]) it was 37%; in assay [6] (at 50.0 µM), 99% (active).
For `Cc1ccc(C)c2c3c([nH]c12)-c1ccccc1CC3`, the growth inhibition was 1% in assay [1] (setting [7]); 3% in assay [1] (setting [8]); 98.5% (active) in assay [1] (at 50.0 µM); -3% in assay [2] (setting [7]); 2% in assay [2] (setting [8]); 92.8% (active) in assay [2] (at 50.0 µM). Further, the growth inhibition in assay [3] (setting [7]) was -4%; in assay [3] (setting [8]), 10%; in assay [3] (at 50.0 µM), 83.5% (active); in assay [4] (setting [7]) it was -1%; in assay [4] (setting [8]) it was 7%; in assay [4] (at 50.0 µM), 80% (active). Further, the growth inhibition in assay [5] (setting [7]) is 0%; in assay [5] (setting [8]) it was 4%; in assay [5] (at 50.0 µM) it was 96.7% (active); in assay [6] (setting [7]) it was 6%; in assay [6] (setting [8]), 9%; in assay [6] (at 50.0 µM) it was 94.8% (active).
With `CCC(C)NCCNc1cc(OC)cc2cccnc12` (stereo not given), the growth inhibition is 10% in assay [1] (setting [7]); 13% in assay [1] (setting [8]); 42.9% in assay [1] (at 50.0 µM); 1% in assay [2] (setting [7]); 0% in assay [2] (setting [8]); 27% in assay [2] (at 50.0 µM). The growth inhibition is 7% in assay [3] (setting [7]); 10% in assay [3] (setting [8]); 21% in assay [3] (at 50.0 µM); 16% in assay [4] (setting [7]); -5% in assay [4] (setting [8]); -26.6% in assay [4] (at 50.0 µM). For the same compound, the growth inhibition was -1% in assay [5] (setting [7]); -1% in assay [5] (setting [8]); 35% in assay [5] (at 50.0 µM); 10% in assay [6] (setting [7]); 33% in assay [6] (setting [8]); 51.1% in assay [6] (at 50.0 µM).
Take `Cc1ccc(/[N+]([O-])=C/c2ccccc2)cc1`: the growth inhibition in assay [1] (setting [7]) is -2%; in assay [1] (setting [8]), -23%; in assay [1] (at 50.0 µM) it was 98.2% (active); in assay [2] (setting [7]), 4%; in assay [2] (setting [8]), -17%; in assay [2] (at 50.0 µM) it was 99.2% (active). The growth inhibition was -13% in assay [3] (setting [7]); -2% in assay [3] (setting [8]); 95.7% (active) in assay [3] (at 50.0 µM); -46% in assay [4] (setting [7]); -25% in assay [4] (setting [8]); 52.8% in assay [4] (at 50.0 µM). Besides, the growth inhibition in assay [5] (setting [7]) was -12%; in assay [5] (setting [8]), 13%; in assay [5] (at 50.0 µM) it was 99% (active); in assay [6] (setting [7]) it was -27%; in assay [6] (setting [8]) it was -20%; in assay [6] (at 50.0 µM), 79.2% (active).
Consider `CCCCC(/C=N\NC(=O)c1ccc[n+](C)c1)=C/c1ccccc1`, for which the growth inhibition is 18% in assay [1] (setting [7]); 1% in assay [1] (setting [8]); 88.3% (active) in assay [1] (at 50.0 µM); 1% in assay [2] (setting [7]); -3% in assay [2] (setting [8]); 95.4% (active) in assay [2] (at 50.0 µM). The growth inhibition in assay [3] (setting [7]) was -6%; in assay [3] (setting [8]), -3%; in assay [3] (at 50.0 µM), 88.7% (active); in assay [4] (setting [7]) it was -2%; in assay [4] (setting [8]), -5%; in assay [4] (at 50.0 µM), 18.5%. Also, the growth inhibition is -4% in assay [5] (setting [7]); -7% in assay [5] (setting [8]); 94.5% (active) in assay [5] (at 50.0 µM); -1% in assay [6] (setting [7]); 16% in assay [6] (setting [8]); 90.6% (active) in assay [6] (at 50.0 µM).
With `CC(=O)Oc1ccc(Cl)cc1Cc1cc(Cl)ccc1OC(C)=O`, the growth inhibition in assay [1] (setting [7]) was 17%; in assay [1] (setting [8]) it was 85% (active); in assay [1] (at 50.0 µM) it was 94.2% (active); in assay [2] (setting [7]), -1%; in assay [2] (setting [8]), 93% (active); in assay [2] (at 50.0 µM) it was 90.7% (active). Moreover, the growth inhibition in assay [3] (setting [7]) was 7%; in assay [3] (setting [8]) it was 83% (active); in assay [3] (at 50.0 µM) it was 94.5% (active); in assay [4] (setting [7]), -4%; in assay [4] (setting [8]), 94% (active); in assay [4] (at 50.0 µM) it was 89.2% (active). The growth inhibition in assay [5] (setting [7]) is -3%; in assay [5] (setting [8]) it was 88% (active); in assay [5] (at 50.0 µM), 94.5% (active); in assay [6] (setting [7]) it was 2%; in assay [6] (setting [8]) it was 94% (active); in assay [6] (at 50.0 µM), 95.2% (active).
For the compound `C1=NC2c3ccccc3Cc3cccc1c32` (stereo not given), the growth inhibition is -20% in assay [1] (setting [7]); 94% (active) in assay [1] (setting [8]); 95.4% (active) in assay [1] (at 50.0 µM); -3% in assay [2] (setting [7]); 97% (active) in assay [2] (setting [8]); 95.8% (active) in assay [2] (at 50.0 µM). Also, the growth inhibition in assay [3] (setting [7]) was 7%; in assay [3] (setting [8]), 97% (active); in assay [3] (at 50.0 µM), 95.3% (active); in assay [4] (setting [7]), -28%; in assay [4] (setting [8]) it was 96% (active); in assay [4] (at 50.0 µM), 93.6% (active). Also, the growth inhibition was 2% in assay [5] (setting [7]); 97% (active) in assay [5] (setting [8]); 93.3% (active) in assay [5] (at 50.0 µM); -13% in assay [6] (setting [7]); 97% (active) in assay [6] (setting [8]); 94.3% (active) in assay [6] (at 50.0 µM).
`Nc1ncnc2c1ncn2CC(O)CN(CCO)CCO` (stereo not given) (tested in a mixture with another compound): the growth inhibition is -24% in assay [1] (setting [7]); -1% in assay [1] (setting [8]); -5% in assay [1] (at 50.0 µM); -10% in assay [2] (setting [7]); -7% in assay [2] (setting [8]); -3.15% in assay [2] (at 50.0 µM). Further, the growth inhibition in assay [3] (setting [7]) was -11%; in assay [3] (setting [8]) it was -3%; in assay [3] (at 50.0 µM), -12.1%; in assay [4] (setting [7]), -12%; in assay [4] (setting [8]), 4%; in assay [4] (at 50.0 µM), 18.8%. For the same compound, the growth inhibition was 7% in assay [5] (setting [7]); 15% in assay [5] (setting [8]); 2% in assay [5] (at 50.0 µM); -15% in assay [6] (setting [7]); -17% in assay [6] (setting [8]); 22.2% in assay [6] (at 50.0 µM).
